Several values for one entry are separate records, joined by “and”; a condition that tells them apart may be missing. Equal values may be shown once. A number with no mark means an inactive call. Records with an inconclusive call do not appear. Where a call stands in place of a potency, no number is given. Activity calls are given as the source filed them. Unless noted, calls follow the shape of the dose curve; as a rule, active = well fitted curve in either direction with a large enough effect (not every such curve was filed as active); inconclusive = small, poorly fitted or top-dose-only effect, or another doubt; inactive = flat fitted curve, though single readings scatter.
Target: Glucocorticoid receptor (Homo sapiens) (UniProt P04150)
Sequence (P04150 whole entry, looked up): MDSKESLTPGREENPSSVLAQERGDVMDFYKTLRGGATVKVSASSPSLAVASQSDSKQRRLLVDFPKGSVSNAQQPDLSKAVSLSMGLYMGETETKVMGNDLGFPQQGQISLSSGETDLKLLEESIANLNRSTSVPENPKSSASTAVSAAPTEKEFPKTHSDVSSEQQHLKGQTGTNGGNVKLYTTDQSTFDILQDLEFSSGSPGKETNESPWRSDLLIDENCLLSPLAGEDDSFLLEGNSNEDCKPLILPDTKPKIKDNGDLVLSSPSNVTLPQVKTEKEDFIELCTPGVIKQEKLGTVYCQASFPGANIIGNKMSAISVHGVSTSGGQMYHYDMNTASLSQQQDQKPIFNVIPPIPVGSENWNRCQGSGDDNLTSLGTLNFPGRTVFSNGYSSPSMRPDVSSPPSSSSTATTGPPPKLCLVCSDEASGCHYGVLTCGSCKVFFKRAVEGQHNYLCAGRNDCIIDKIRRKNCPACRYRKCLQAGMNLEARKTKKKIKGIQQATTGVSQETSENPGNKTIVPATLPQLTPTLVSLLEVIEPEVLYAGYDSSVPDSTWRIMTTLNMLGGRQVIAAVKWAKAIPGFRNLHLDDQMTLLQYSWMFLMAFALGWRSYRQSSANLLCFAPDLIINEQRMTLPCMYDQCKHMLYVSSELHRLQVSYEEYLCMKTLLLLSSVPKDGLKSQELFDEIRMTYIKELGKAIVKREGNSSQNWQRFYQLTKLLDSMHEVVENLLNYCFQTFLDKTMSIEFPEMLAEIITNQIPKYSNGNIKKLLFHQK
Assay: GR-EFC Redistribution (AID 451; calls by dose curve; also: potency is read from the fitted curve at half-maximal effect)
Conditions: CHO-K1 GR-EFC translocation, beta-gal luminescence, 2 h
Outline: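 CHO-K1 cells stably expressing nuclear-localized β-gal enzyme acceptor and GR fused C-terminally to the enzyme donor fragment; ligand-driven nuclear translocation restores β-gal by complementation. Compounds titrated up to 46 uM final, 2 h at 37 °C; luminescence read.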

Row | Structure (SMILES) | Potency
1 | Nc1nc(OCc2ccccc2)c2[nH]cnc2n1 | > 46 µM
2 | Cc1c(OCC(F)(F)F)ccnc1CS(=O)c1nc2ccccc2[nH]1 (stereo not given) | > 46 µM and > 20.6 µM
3 | N=C(N=C(N)N)N1CCOCC1 | > 20.6 µM and > 46 µM
4 | COc1ccccc1N1CCN(CCN(C(=O)C2CCCCC2)c2ccccn2)CC1 | > 46 µM
5 | c1ccc2[nH]c(-c3cscn3)nc2c1 | > 20.6 µM
6 | CCOc1cc(CC(=O)N[C@@H](CC(C)C)c2ccccc2N2CCCCC2)ccc1C(=O)O | > 20.6 µM
7 | O=c1ccc2ccc(O)c(O)c2o1 | > 46 µM
8 | Nc1ccc(S(N)(=O)=O)cc1 | > 20.6 µM
9 | Cc1cccc(C#Cc2ccccc2)n1 | > 46 µM
10 | CCc1nc(N)nc(N)c1-c1ccc(Cl)cc1 | > 20.6 µM
11 | CN1C(C(=O)Nc2ccccn2)=C(O)c2sccc2S1(=O)=O | > 20.6 µM
12 | O=C(O)c1cccnc1Nc1cccc(C(F)(F)F)c1 | > 46 µM and > 20.6 µM
13 | NC(=NCc1ccccc1)NC(=O)c1nc(Cl)c(N)nc1N | > 46 µM and > 20.6 µM
14 | COc1c2occc2cc2ccc(=O)oc12 | > 20.6 µM
15 | O=c1c(O)c(-c2cc(O)c(O)c(O)c2)oc2cc(O)cc(O)c12 | > 46 µM and > 20.6 µM
16 | NNc1nncc2ccccc12 | > 46 µM and > 20.6 µM
17 | CCC1=C(C)CN(C(=O)NCCc2ccc(S(=O)(=O)NC(=O)NC3CCC(C)CC3)cc2)C1=O (stereo not given) | > 20.6 µM
18 | O=c1cc(N2CCOCC2)oc2c(-c3ccccc3)cccc12 | > 46 µM
19 | Nc1cc(C(Cl)=C(Cl)Cl)c(S(N)(=O)=O)cc1S(N)(=O)=O | > 20.6 µM
20 | CC1(C)C(=O)N(CCN2CCC(C(=O)c3ccc(F)cc3)CC2)c2ccccc21 | > 46 µM
21 | O=c1c(O)c(-c2ccc(O)cc2O)oc2cc(O)cc(O)c12 | > 46 µM
22 | CCCCN(CCCC)CCC(O)c1cc2c(Cl)cc(Cl)cc2c2cc(C(F)(F)F)ccc12 (stereo not given) | > 20.6 µM

Target: Mitogen-activated protein kinase 10 (Mus musculus) (UniProt Q61831)
Assay: JNK3 AlphaScreen Assay (AID 530);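 also: kinase came from lysate of stimulated human HepG2 cells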; also: potency is read from the fitted curve at half-maximal effect
Conditions: JNK3 lysate, c-Jun phosphorylation; series mostly up to 57.1 µM
Outline: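 Phosphorylation of biotinylated GST-cJun(1-79) at Ser73 is measured by AlphaScreen proximity luminescence. Enzyme is JNK3 in HepG2 lysates activated with interleukin-1beta and tumor necrosis factor alpha; ATP is 10 uM final.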

Row | Structure (SMILES) | Potency
23 | CC(=O)Nc1ccc(O)cc1 | inactive
24 | Cc1c(OCC(F)(F)F)ccnc1CS(=O)c1nc2ccccc2[nH]1 (stereo not given) | inactive
25 | N=C(N=C(N)N)N1CCOCC1 | inactive
26 | Cc1ccc(C)c(OCCCC(C)(C)C(=O)O)c1 | inactive
27 | COc1ccccc1N1CCN(CCN(C(=O)C2CCCCC2)c2ccccn2)CC1 | inactive
28 | CC1(C)NC(=O)N(c2ccc([N+](=O)[O-])c(C(F)(F)F)c2)C1=O | inactive
29 | c1ccc2[nH]c(-c3cscn3)nc2c1 | inactive
30 | CCOc1cc(CC(=O)N[C@@H](CC(C)C)c2ccccc2N2CCCCC2)ccc1C(=O)O | inactive
31 | O=c1ccc2ccc(O)c(O)c2o1 | inactive
32 | CCCc1cc(=O)[nH]c(=S)[nH]1 | inactive
33 | Nc1ccc(S(N)(=O)=O)cc1 | inactive
34 | Cc1cccc(C#Cc2ccccc2)n1 | inactive
35 | CCc1nc(N)nc(N)c1-c1ccc(Cl)cc1 | inactive
36 | CN1C(C(=O)Nc2ccccn2)=C(O)c2sccc2S1(=O)=O | inactive
37 | O=C(O)c1cccnc1Nc1cccc(C(F)(F)F)c1 | inactive
38 | NS(=O)(=O)c1cc(C(=O)O)c(NCc2ccco2)cc1Cl | inactive
39 | NC(=NCc1ccccc1)NC(=O)c1nc(Cl)c(N)nc1N | inactive
40 | COc1ccc2cc([C@H](C)C(=O)O)ccc2c1 | inactive
41 | COc1c2occc2cc2ccc(=O)oc12 | inactive
42 | O=c1c(O)c(-c2cc(O)c(O)c(O)c2)oc2cc(O)cc(O)c12 | 12.6 µM (active)
43 | NNc1nncc2ccccc12 | inactive
44 | CCC1=C(C)CN(C(=O)NCCc2ccc(S(=O)(=O)NC(=O)NC3CCC(C)CC3)cc2)C1=O (stereo not given) | inactive
45 | O=c1cc(N2CCOCC2)oc2c(-c3ccccc3)cccc12 | inactive
46 | Nc1cc(C(Cl)=C(Cl)Cl)c(S(N)(=O)=O)cc1S(N)(=O)=O | inactive
47 | O=c1c(O)c(-c2ccc(O)cc2O)oc2cc(O)cc(O)c12 | inactive
48 | CCCCN(CCCC)CCC(O)c1cc2c(Cl)cc(Cl)cc2c2cc(C(F)(F)F)ccc12 (stereo not given) | inactive

Test system: not listed separately
Assay: Cell Viability - N2a (AID 540; active = well fitted cell-killing curve with a large enough effect; also: nearly all actives have a fitted effect of over 45% in size)
Conditions: N2a mouse neuroblastoma cell viability; activity change, negative = cytotoxicity: at 92.2 µM (top of the series)
Outline: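 CellTiter-Glo ATP luminescence, read 20 min after reagent at room temperature, reported viability following 40 h compound treatment at 37 °C. N2a mouse neuroblastoma cells seeded 1500/well; Hill equation gave AC50.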

Row | Structure (SMILES) | Potency
49 | CC(=O)Nc1ccc(O)cc1 | inactive
50 | Cc1ccc(C)c(OCCCC(C)(C)C(=O)O)c1 | inactive
51 | CCCc1cc(=O)[nH]c(=S)[nH]1 | inactive
52 | Nc1ccc(S(N)(=O)=O)cc1 | inactive
53 | NS(=O)(=O)c1cc(C(=O)O)c(NCc2ccco2)cc1Cl | inactive
54 | COc1c2occc2cc2ccc(=O)oc12 | inactive

Test system: not listed separately
Assay: Cell Viability - NIH 3T3 (AID 541; active = well fitted cell-killing curve with a large enough effect;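 also: cells exposed to compound for 40 hours; nearly all actives have a fitted effect of over 25% in size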)
Conditions: NIH 3T3 cell viability, qHTS; series mostly up to 92.2 µM
Outline: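 Intracellular ATP (CellTiter-Glo luminescence, 20 min at room temperature) measured after 40 hr compound exposure at 37 °C of 1000 NIH 3T3 mouse fibroblasts/well in complete medium; AC50 derived by Hill-equation modelling of qHTS concentration-response curves.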

Row | Structure (SMILES) | Potency
55 | CC(=O)Nc1ccc(O)cc1 | inactive
56 | Cc1ccc(C)c(OCCCC(C)(C)C(=O)O)c1 | inactive
57 | CCCc1cc(=O)[nH]c(=S)[nH]1 | inactive
58 | Nc1ccc(S(N)(=O)=O)cc1 | inactive
59 | NS(=O)(=O)c1cc(C(=O)O)c(NCc2ccco2)cc1Cl | inactive
60 | COc1c2occc2cc2ccc(=O)oc12 | inactive
